Tests used:
Assay in all cases: pooled miR-30 sensor sort-seq; sequence = guide strand
Settings in all cases: shRNA
[1] = target: SYT2
[2] = target: SYTL1
[3] = target: TAAR8
[4] = target: SYTL4
[5] = target: TAS1R2
[6] = target: TC2N
[7] = target: TCTN3
[8] = target: TEAD3
[9] = target: TGFB1I1
[10] = target: TMEFF2
[11] = target: TMEM218
[12] = target: TMEM70
[13] = target: TMEM231
[14] = target: TMEM42
Further: reference of the scale not given here.

TTGGCCAGCATGTCGGACCAGT
sensor-assay potency score (higher = more potent) [1]: -0.931

TTTGGCAAACATGTCCTCCTGA
sensor-assay potency score (higher = more potent) [1]: 0.92

TAGACGCTCGGACAAGGTCAGA
sensor-assay potency score (higher = more potent) [2]: -1.39

TATTTCTTCTTCTTGTCAGGAA
sensor-assay potency score (higher = more potent) [1]: 0.447

TTGAACACAGGGCTGAGGCTGC
sensor-assay potency score (higher = more potent) [2]: 0.21

TATAGCTTGTTGTTTAGCTATA
sensor-assay potency score (higher = more potent) [3]: -1.63

TTTGGGAGCAGACATCTTCTTC
sensor-assay potency score (higher = more potent) [4]: -0.722

TTGACGTAGGGGTCCGAGCGGC
sensor-assay potency score (higher = more potent) [2]: -0.281

TTGTCTCGCAGCTCATCGCTGA
sensor-assay potency score (higher = more potent) [5]: -0.453

TTTCTTCTTACAGAGCTTCGAC
sensor-assay potency score (higher = more potent) [6]: -0.277

TTGAAGTGAATGATTCGCCTCC
sensor-assay potency score (higher = more potent) [7]: 0.789

TTGGTCTCTATCTCATAGGTGA
sensor-assay potency score (higher = more potent) [7]: -0.211

TTGTTCTGCAGGACACTGGCAG
sensor-assay potency score (higher = more potent) [8]: -0.245

TTTCTCGTCCGAGTCTTCCCCG
sensor-assay potency score (higher = more potent) [8]: -0.491

TTTTCTTATCTTCAGACTGGTC
sensor-assay potency score (higher = more potent) [9]: -0.967

TTGTGGAGCTCACCACCGGTGG
sensor-assay potency score (higher = more potent) [9]: -1.9

TAGAACACTGTAGTCCTTTTTT
sensor-assay potency score (higher = more potent) [10]: -1.55

AAAGCCAGCAGGACATAGCGGC
sensor-assay potency score (higher = more potent) [11]: -0.627

TAACAATCAGTCACTAACGGAA
sensor-assay potency score (higher = more potent) [12]: -0.91

TTAAAATGTAACATGTCCGTCT
sensor-assay potency score (higher = more potent) [13]: 0.405

TTTCACACCAAACACTGCTCGG
sensor-assay potency score (higher = more potent) [12]: -0.271

TTAACTAACAGTGATTTTGTTT
sensor-assay potency score (higher = more potent) [12]: -0.473

TAGCCCAGGAAGGCCGAGCTGA
sensor-assay potency score (higher = more potent) [14]: -1.22

TTGAATACGCCCCAAAAGCGGC
sensor-assay potency score (higher = more potent) [14]: -1.46

TAAACAAACATCATTCTCTGGA
sensor-assay potency score (higher = more potent) [12]: 0.0797

TACAATCGAATGACATAGCCTT
sensor-assay potency score (higher = more potent) [12]: 0.02

TAATCGATAGGAGAAAGTCAGG
sensor-assay potency score (higher = more potent) [13]: -1.54

TGGATTAGGGTGAGTCCGCAGA
sensor-assay potency score (higher = more potent) [14]: -1.31

TTCTTCTCTAGTCGAAACGAGC
sensor-assay potency score (higher = more potent) [13]: -1.58

TAGCATTGTAGGTAATGGCTTT
sensor-assay potency score (higher = more potent) [12]: -0.0699

— the OligoGym collection
